Out of some 360,000 compounds screened, about 3,500 (0.97%) were called active. What follows is part of a selection rich in actives, with near analogues and random picks from the rest. A number with no mark means an inactive call.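 Rule for the calls: active = activation above a per-plate cutoff, the mean activation of sample wells on that plate plus 3 SD (cut at about 8% in these data); inactive = the rest.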

For the experiment, the target named is Melanocortin receptor 4 (Homo sapiens) (UniProt P32245). Kind of experiment: activators of MC4R beta-arrestin recruitment – cell-based, luminescence, agonist arm of biased-ligand search, primary screen (AID 540308). Particulars: U2OS MC4R beta-arrestin complementation, at 8.9 µM, active compounds read high, percent of melanotan II response, DMSO zero. In general terms: Activated receptors often draw arrestin, which recruitment assays turn into a signal.
Melanocortin receptor 4 (Homo sapiens), sequence (P32245 whole entry, looked up): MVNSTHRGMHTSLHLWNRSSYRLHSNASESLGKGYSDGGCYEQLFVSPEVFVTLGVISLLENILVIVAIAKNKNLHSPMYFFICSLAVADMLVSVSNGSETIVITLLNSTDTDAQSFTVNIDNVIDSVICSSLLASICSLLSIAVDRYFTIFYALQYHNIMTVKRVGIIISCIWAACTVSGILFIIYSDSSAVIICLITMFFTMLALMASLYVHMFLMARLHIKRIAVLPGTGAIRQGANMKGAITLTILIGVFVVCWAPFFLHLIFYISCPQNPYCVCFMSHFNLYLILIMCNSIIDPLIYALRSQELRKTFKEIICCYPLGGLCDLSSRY
Turning to `Cn1c(NCc2cccnc2)nc2cc(-c3ccc(F)cc3)sc2c1=O`, the activation was 1.42%. The result for `COCCN(CC(=O)Nc1ccccc1C)S(=O)(=O)c1ccc(S(=O)(=O)N2CCCC2)cc1` reads -3.53%; that for `CCC(=O)c1cc2c(cc1NC(=O)c1cccs1)OCCO2`, 23.2% (active); that for `CC1(C(=O)NS(=O)(=O)c2cccc(OC(F)F)c2)CCN1C(=O)COc1ccc(Cl)cc1` (stereo not drawn), -1.09%. For `Cc1ccccc1S(=O)(=O)NC(=O)C1(C)CCN1C(=O)C1(c2ccccc2)CCCC1` (stereo not drawn), the activation is -0.26%. Regarding `CCCc1cc(C(=O)Nc2ccc(Cl)cn2)cs1`, the activation was 3.75%. The result for `COc1cc(/C=C/C(=O)OCC(=O)c2ccccc2)cc(OC)c1OC` reads -2.53%.

Turning to `COc1ccc(Cc2nnc(NC(=O)c3cc(OC)c(OC)c(OC)c3)s2)cc1OC`, the activation was 0.62%. The result for `CC(C)Oc1ccc(CN2CCC2(C)C(=O)NCc2ccc(C(F)(F)F)cc2)cc1` (stereo not drawn) reads 0.02%; that for `OC[C@@H]1CN(Cc2ccc(-c3ccccc3)cc2)C[C@H](n2cnc3c(NC4CCCC4)ncnc32)O1`, 5.7%. Then `NC(c1csc(NC(=O)Nc2ccccc2Oc2ccccc2)n1)c1ccccc1Cl` (stereo not drawn), with 5.13%; and `CCOC(=O)c1c(NC(=O)CNC2CCCc3ccccc32)sc(C(N)=O)c1C` (stereo not drawn), with 8.65% (active). On to `COc1ccc(-n2cc(-c3ccccc3)c3c(=S)nc[nH]c32)cc1`, for which the activation is 2.91%.

`CCN(C(=O)CSc1nnc(-c2ccncc2)o1)c1ccccc1`: the activation was 0.57%.

For `Cc1ccc(C)c(N2CCN(S(=O)(=O)c3ccc4c(c3)oc(=O)n4C)CC2)c1`, the activation is -1.63%.

`CCCNC(=O)C1(C)CCN(Cc2csc(-c3ccc(Cl)cc3)n2)C1` (stereo not drawn): the activation was -0.8%.

On to `CCCOc1ccc(F)cc1-c1cc(C(=O)Nc2ccc(F)c(Cl)c2)[nH]n1`, for which the activation was 2.17%. Then `COc1ccc(CC(N)c2csc(NC(=O)Cc3ccccc3)n2)cc1` (stereo not drawn), with -0.85%; and `O=C(Nc1ccc(F)cc1)Nc1nnc([C@H]2C[C@H](O)[C@@H](CO)O2)s1`, with 0.21%. For `CCNC(=O)C1CCCN(C(=O)c2ccc(OC)cc2OC)CC1` (stereo not drawn), the activation was 0.47%. For the compound `CC(C)Cc1ccc(-c2cc3nc(NCc4cccc(Cl)c4)ccn3n2)cc1`, the activation was -1.5%. On to `CCc1ccc(CNC(=O)C2CCN(c3nnc(C)c4c(C)n(-c5ccc(C)cc5)nc34)CC2)cc1`, for which the activation was 26.2% (active). Take `CC1(C(=O)NS(=O)(=O)c2ccccc2Cl)CCN1C(=O)c1cccc(F)c1` (stereo not drawn): the activation was -0.15%. As for `CNc1cncc(-c2cccc(C(=O)N3CCOCC3)c2)n1`, the activation is -2.12%. The result for `COc1cc(/C=C(\C#N)C(=O)Nc2ccc3ccccc3c2)c([N+](=O)[O-])cc1OC` reads 20.1% (active); that for `CC(C)Nc1nc(NCCOc2ccccc2Cl)c2sccc2n1`, -1.08%.

As for `Cc1cccnc1C(NC(=O)C1CCN(Cc2ccc(Cl)c(Cl)c2)CC1)c1ccc(Cl)cc1` (stereo not drawn), the activation is -0.01%.

In the case of `COc1ccccc1NC(=O)Nc1nc(CC(=O)Nc2ccccc2F)cs1`, the activation is -1.3%. Consider `Cc1ccc([C@H]2C[C@H](O)[C@@H](n3cc(COC(=O)c4ccccc4)nn3)CN2C(=O)C2CCCCC2)cc1`, for which the activation was 9.82% (active). The result for `O=C(N[C@@H](Cc1ccccc1)C(=O)OCc1ccccc1)c1nc[nH]c1C(=O)NC1CCNCC1` reads -0.82%; that for `Cc1cc(-c2nc(C)c(-c3nnc(SCC(=O)Nc4ccccc4)n3C)s2)no1`, -2.39%; that for `COc1ccc2sc(-c3ccc(S(C)(=O)=O)cc3)c(-c3ccc(C(N)=O)cc3)c2c1`, 0.87%. For the compound `CC(C(=O)Nc1ccc(O)c(C(=O)O)c1)N1C(=O)/C(=C/c2cccs2)SC1=S` (stereo not drawn), the activation is -1.84%. On to `CCCNC(=O)C1(C)CCCN(Cc2c(C)nn(-c3ccccc3)c2C)C1` (stereo not drawn), for which the activation was 0.24%. The result for `O=C(COC(=O)c1ccc[nH]c1=O)Nc1ccc2c(c1)OC(F)(F)O2` reads -2.05%; that for `COc1c(C)cc(C(O)c2ncc(-c3cccc(C(F)(F)F)c3)[nH]2)cc1C` (stereo not drawn), 2.23%. Then `CC(=O)Nc1cc(-c2ccccc2N(C)C)cn2c(-c3ccc(F)c(Cl)c3)cnc12`, with 25.4% (active); and `CCN(CC)CCN(C(=O)c1ccc2c(c1)CCCC2)c1nc2c(OC)cccc2s1`, with 5.13%; and `COc1cccc(C(NC(C)=O)c2nc(-c3ccccc3OC)cs2)c1` (stereo not drawn), with -0.26%. With `CC1(C(=O)N/N=C/c2cc3c(cc2Br)OCO3)CC1(Br)Br` (stereo not drawn), the activation was -3.59%. The result for `Cc1ccc(Cc2cnc(N)s2)o1` reads 0.06%. The result for `C=CCN(CC=C)S(=O)(=O)c1ccc(C(=O)Nc2nc3c(s2)CCc2ccccc2-3)cc1` reads 1.77%; that for `N#Cc1ccc(-c2ccc3nccn3c2)cc1`, -0.91%; that for `CCNC(=O)C1(C)CCCN(C(=O)c2c(C)noc2C)C1` (stereo not drawn), 0.77%. Then `Cc1c(-c2ccccc2)n[nH]c1C(=O)N=Nc1c(O)[nH]c2ccccc12`, with 17.7% (active); and `Clc1ccc(-c2cccc3nccn23)cc1`, with -0.44%. Turning to `O=C(CN1C(=O)/C(=C\c2ccccc2F)SC1=S)Nc1nc2ccccc2s1`, the activation was 0.77%.

Turning to `COc1ccc(-n2nnnc2-c2nc3ccccc3s2)cc1`, the activation is 9.47% (active).

Take `COC(=O)c1cc(C(=O)N(Cc2ccccc2)c2ccccn2)cc([N+](=O)[O-])c1`: the activation was 2.05%.

Take `CC(=O)Nc1cccc(-c2cc(NC(C)=O)c3ncc(-c4ccccc4)n3c2)c1`: the activation is 6.05%. The result for `Cc1cccc(NC(=S)Nc2ccc(Cl)c(Cl)c2)c1` reads 8.62% (active); that for `CCOC(=O)CNC(=O)/C=C/c1c(Cl)cccc1Cl`, -0.83%. As to `Cc1ccc(OCC(=O)Nc2ccc(NC(=O)c3cccs3)cc2)c(C)c1`, the activation was 2.63%.

Take `COc1ccc(C(NC(=O)C2CCN(CCCc3ccccc3)CC2)c2cccs2)cc1` (stereo not drawn): the activation is 0.65%. As for `COc1ccc2ccccc2c1CNc1nnnn1C`, the activation was -2.85%.

As for `COc1cc(/C=N/NC(=O)Nc2ccccc2)ccc1OCCOc1ccccc1C`, the activation is 21.2% (active). The result for `COc1ccc(/C=C2/SC(=O)N(CCCCCC(=O)Nc3ccccc3C(=O)O)C2=S)cc1` reads -0.47%; that for `COc1cc(NC(=O)c2[nH]cnc2C(N)=O)cc(C(=O)Nc2cccc(C(F)(F)F)c2)c1`, 1.84%. The result for `CC(C)Nc1ncnc2c1ncn2[C@H]1CN(Cc2ccncc2)C[C@@H](CO)O1` reads 2.39%; that for `CCc1nc2c(OCCc3cccc(OC)c3)cccn2c1N(C)C(=O)c1ccc(C)cc1`, -0.79%.

With `CCc1ccc(Nc2ncc3c(n2)CC(c2ccco2)CC3=O)cc1` (stereo not drawn), the activation was 9.92% (active). Then `COc1cc(SC)ccc1C(=O)Nc1nc(C)cs1`, with -0.94%; and `CCCNC(=O)C1(C)CCN(C(=O)c2cc(F)ccc2C)C1` (stereo not drawn), with -0.94%.

Turning to `COc1cc(NC(=O)c2ccc3c(c2)OCO3)ccc1NC(=O)c1cccs1`, the activation is -0.83%. In the case of `O=C(CCN1CCCCC1)N=Nc1c(O)[nH]c2ccccc12`, the activation was -1.11%. Then `Cc1ccc(-c2csc(NC(=O)Cn3[nH]c(=O)c4ccccc4c3=O)n2)cc1`, with 16.1% (active); and `CCCNC(=O)C1(C)CCN(C(=O)c2ccccc2OC(F)(F)F)C1` (stereo not drawn), with 0.4%. Then `COc1cccc(-c2cc3nc(NCCOc4ccccc4Cl)n(C)c(=O)c3s2)c1`, with 2.56%; and `OC[C@@H]1CN(Cc2ccc3c(c2)OCO3)C[C@H](n2cnc3c(NCc4ccco4)ncnc32)O1`, with 0.72%; and `O=C(Nc1ccc(Cl)cc1)c1csc([C@H]2C[C@H](O)[C@@H](CO)O2)n1`, with -0.15%. Turning to `CC(=O)Nc1ccc(-c2cn3cccnc3n2)cc1`, the activation was -2.81%. The result for `Cc1cccc(/C(N)=N/OC(=O)c2ccccc2Cl)c1` reads -0.56%; that for `CCCNC(=O)c1cc(C2CCCCN2C(=O)OC)on1` (stereo not drawn), -0.19%. `COc1cccc(-c2cnc(C(O)c3ccccc3OC)[nH]2)c1` (stereo not drawn): the activation was -2.21%. Then `CS(=O)(=O)/C(C#N)=C/c1cccn1S(=O)(=O)c1ccc([N+](=O)[O-])cc1`, with -0.77%; and `O=C(COC(=O)c1cccc(Br)c1)Nc1cccc2c1C(=O)c1ccccc1C2=O`, with 22.1% (active). The result for `COc1ccc(Nc2ncnc3ccc(Br)cc23)c(OC)c1` reads 0.1%; that for `Cc1cc2c(=O)n(C)c(SCC(=O)c3cc4ccccc4o3)nc2s1`, -0.92%. The result for `Cc1ccc(C(=O)Nc2ccc(NC(=O)c3cccs3)cc2)c(C)c1` reads 13.3% (active). `Cc1cc(=O)n2nc(N3CCCC(C(=O)NCc4ccc(Cl)cc4)C3)sc2n1` (stereo not drawn): the activation is -1.57%. The result for `O=C(CCCN1C(=O)/C(=C/c2cccs2)SC1=S)Nc1ccc(O)cc1` reads 20.4% (active); that for `COc1ccc(Br)c(Cn2c(C)c(C(=O)NCc3cccs3)sc2=O)c1`, 0.68%.

Regarding `COc1ccc(Cn2c(C)c(C)c(C#N)c2NC(=O)Nc2ccc(F)cc2)cc1`, the activation was 9.65% (active).

As to `CCCS(=O)(=O)NC(=O)C1(C)CCCN(C(=O)c2cccs2)C1` (stereo not drawn), the activation was -0.48%. On to `OC(c1ccccc1)c1nc(/C=C/c2ccc(C(F)(F)F)cc2)cs1` (stereo not drawn), for which the activation is 1.43%. The result for `O=C(Nc1ncc2c(n1)CC(c1ccco1)CC2=O)c1ccc(Cl)cc1` (stereo not drawn) reads -1.23%; that for `O=C(NCc1ccc(F)cc1)c1cc(C2CCCCN2C(=O)C2CCCCC2)on1` (stereo not drawn), -0.53%. In the case of `O=C(c1cc2cc(F)ccc2[nH]1)N1CCN(c2ccc(F)cc2)CC1`, the activation is 9.41% (active). Take `COCCCNC(=O)c1cccc2c(-c3ccc(O)c(OC)c3)coc12`: the activation was 0.52%. In the case of `COc1cc(OC)c(C(=O)OCC(=O)N2CC(=O)Nc3ccccc32)cc1OC`, the activation was -2.02%. With `CC1(C(=O)NS(=O)(=O)Cc2cccc(Cl)c2)CCN1C(=O)Cc1ccccc1` (stereo not drawn), the activation is -0.92%. The result for `CCCN=C1N(C)C[C@@H]2[C@@H]3C(=O)N(Cc4ccccc4)C(=O)[C@@H]3[C@](C)(C(=O)OC)N12` reads -1.43%; that for `Cc1ccc2nc(-c3ccncc3)cc(C(=O)Nc3ccc(OC(F)F)cc3)c2c1`, 13.6% (active).

Values taken from PubChem BioAssay AID540308 (The Scripps Research Institute Molecular Screening Center, 2011).
